# About 79,000 compounds went through this panel and 15% of them were active in at least one assay; those are over-represented in the sample as a whole. Unmarked numbers belong to inactive results. Active and inactive are the calls of the source. Cut-off read from the data, not from the text of the source: active = growth inhibition above about 70%; inactive = the rest.
# What was measured:
# [1] = NCI Yeast Anticancer Drug Screen. Data for the wt1 strain (AID 149);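 note: 0% = growth of vehicle-treated wt1 cultures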; conditions: S. cerevisiae wt1 strain (SPY 50644) growth inhibition, stronger effect = higher value
# Method in brief: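 Growth inhibition read against vehicle controls after compound exposure of the wt1 yeast strain.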
# [2] = NCI Yeast Anticancer Drug Screen. Data for the rad50EPP+ strain (AID 151);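 note: 0% = growth of vehicle-treated control cultures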; conditions: S. cerevisiae rad50 mutant strain, stronger effect = higher value
# Method in brief: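 In this screen, rad50EPP+ yeast were exposed to compounds. Growth inhibition was scored against vehicle-treated controls.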
# [3] = NCI Yeast Anticancer Drug Screen. Data for the rad50 strain (AID 155);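 note: 0% = growth of vehicle-only cultures of the same strain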; conditions: S. cerevisiae rad50 strain growth inhibition, stronger effect = higher value
# Method in brief: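 Readout: growth inhibition relative to vehicle-treated cultures. Compound exposure was carried out in a genetically defined yeast strain deficient in DNA damage repair.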
# [4] = NCI Yeast Anticancer Drug Screen. Data for the mec2-1 strain (AID 157); conditions: S. cerevisiae mec2-1 strain, stronger effect = higher value
# Method in brief: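 Vehicle-treated cultures served as reference for growth inhibition of compound-exposed mec2-1 yeast.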
# [5] = NCI Yeast Anticancer Drug Screen. Data for the rad14 strain (AID 159);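 note: 0% = growth of vehicle-treated control cultures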; conditions: S. cerevisiae rad14 strain growth inhibition, stronger effect = higher value
# Method in brief: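 Growth inhibition vs vehicle controls; genetically altered yeast strain (DNA damage repair defect) treated with test compounds.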
# [6] = NCI Yeast Anticancer Drug Screen. Data for the sgs1 mgt1 strain (AID 161);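 note: 0% = growth of cultures given vehicle only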; conditions: S. cerevisiae sgs1 mgt1 strain, stronger effect = higher value
# Method in brief: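 Read-out: growth inhibition vs vehicle controls. Cells: mutant yeast strain deficient in DNA damage repair.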
# [7] = NCI Yeast Anticancer Drug Screen. Data for the CLN2oe strain (AID 163);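 note: 0% = growth of vehicle-only control cultures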; conditions: S. cerevisiae CLN2oe strain, stronger effect = higher value
# Method in brief: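 Inhibition relative to vehicle-treated yeast is reported. Cells: strain with genetic alteration in cell-cycle control, grown with compound.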
# [8] = NCI Yeast Anticancer Drug Screen. Data for the cln2 rad14 strain (AID 165);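 note: 0% = growth equal to vehicle treated cultures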; conditions: S. cerevisiae cln2 rad14 strain, stronger effect = higher value
# Method in brief: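 Each compound was tested on cln2 rad14 yeast. Inhibition of growth was calculated against vehicle-exposed controls.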
# [9] = NCI Yeast Anticancer Drug Screen. Data for the bub3 strain (AID 167); conditions: S. cerevisiae bub3 mutant strain, stronger effect = higher value
# Method in brief: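 Readout: yeast growth inhibition, expressed relative to vehicle-only wells. The test organism is a mutant strain from a panel with lesions in DNA repair or checkpoint genes.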
# [10] = NCI Yeast Anticancer Drug Screen. Data for the wt2 strain (AID 169);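 note: 0% = growth of vehicle-treated yeast cultures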; conditions: S. cerevisiae wt2 strain growth inhibition, stronger effect = higher value
# Method in brief: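 Inhibition of yeast growth was determined after compound treatment, normalised to controls receiving only vehicle.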
# [11] = NCI Yeast Anticancer Drug Screen. Data for the mlh1 strain (AID 171);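 note: 0% = growth of vehicle-treated control cultures of the same strain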; conditions: S. cerevisiae mlh1 strain growth inhibition, stronger effect = higher value
# Method in brief: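 Vehicle-normalised growth inhibition of a repair- or checkpoint-altered yeast strain following compound treatment.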
# [12] = NCI Yeast Anticancer Drug Screen. Data for the sgs1 strain (AID 173);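 note: 0% = growth of vehicle-only control cultures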; conditions: S. cerevisiae sgs1 mutant, stronger effect = higher value
# Method in brief: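 Screen format: yeast with repair or checkpoint alterations, compound exposure, growth read relative to vehicle.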
# [13] = NCI Yeast Anticancer Drug Screen. Data for the mlh1 rad18 strain (AID 175); conditions: S. cerevisiae mlh1 rad18 strain growth inhibition, stronger effect = higher value
# Method in brief: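 Vehicle-treated cultures served as the reference for growth inhibition in a yeast strain carrying DNA damage repair alterations exposed to each compound.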
# [14] = NCI Yeast Anticancer Drug Screen. Data for the rad18 strain (AID 177); conditions: S. cerevisiae rad18 mutant growth inhibition, stronger effect = higher value
# Method in brief: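 Test articles were incubated with altered yeast defective in DNA damage repair. Results are given as inhibition of growth versus vehicle.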
# [15] = NCI Yeast Anticancer Drug Screen. Data for the mgt1 strain (AID 153); conditions: S. cerevisiae mgt1 mutant growth inhibition, stronger effect = higher value
# Method in brief: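 mgt1 strain exposed; growth vs vehicle control recorded as inhibition.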
# [16] = at 5.0 µM (retest, dose inferred, filed as 0.5)
# [17] = at 50.0 µM (retest, dose inferred, filed as 5.0)
structure (smiles),measurement,setting,value
Oc1ccc(Cc2nccc3cc(O)c(O)cc23)cc1O,growth inhibition,[1]; at 1.2 µM,-9%
same,growth inhibition,[1]; at 3.7 µM,2%
same,growth inhibition,[1]; at 11.0 µM,3%
same,growth inhibition,[1]; at 33.0 µM,19%
same,growth inhibition,[1]; at 100.0 µM,66%
same,growth inhibition,[2]; at 1.2 µM,16%
same,growth inhibition,[2]; at 3.7 µM,31%
same,growth inhibition,[2]; at 11.0 µM,22%
same,growth inhibition,[2]; at 33.0 µM,24%
same,growth inhibition,[2]; at 100.0 µM,33%
same,growth inhibition,[3]; at 1.2 µM,3%
same,growth inhibition,[3]; at 3.7 µM,-6%
same,growth inhibition,[3]; [16],47%
same,growth inhibition,[3]; at 11.0 µM,7%
same,growth inhibition,[3]; at 33.0 µM,11%
same,growth inhibition,[3]; [17],66%
same,growth inhibition,[3]; at 50.0 µM,48.9%
same,growth inhibition,[3]; at 100.0 µM,28%
same,growth inhibition,[4]; at 1.2 µM,21%
same,growth inhibition,[4]; at 3.7 µM,28%
same,growth inhibition,[4]; [16],46%
same,growth inhibition,[4]; at 11.0 µM,33%
same,growth inhibition,[4]; at 33.0 µM,47%
same,growth inhibition,[4]; [17],73% (active)
same,growth inhibition,[4]; at 50.0 µM,-25.4%
same,growth inhibition,[4]; at 100.0 µM,77% (active)
same,growth inhibition,[5]; at 1.2 µM,0%
same,growth inhibition,[5]; at 3.7 µM,14%
same,growth inhibition,[5]; at 11.0 µM,10%
same,growth inhibition,[5]; at 33.0 µM,22%
same,growth inhibition,[5]; at 100.0 µM,51%
same,growth inhibition,[6]; [16],-1%
same,growth inhibition,[6]; [17],35%
same,growth inhibition,[6]; at 50.0 µM,16.4%
same,growth inhibition,[7]; at 1.2 µM,14%
same,growth inhibition,[7]; at 3.7 µM,11%
same,growth inhibition,[7]; at 11.0 µM,24%
same,growth inhibition,[7]; at 33.0 µM,27%
same,growth inhibition,[7]; at 100.0 µM,55%
same,growth inhibition,[8]; [16],43%
same,growth inhibition,[8]; [17],63%
same,growth inhibition,[8]; at 50.0 µM,-42.5%
same,growth inhibition,[9]; at 1.2 µM,34%
same,growth inhibition,[9]; at 3.7 µM,46%
same,growth inhibition,[9]; [16],20%
same,growth inhibition,[9]; at 11.0 µM,57%
same,growth inhibition,[9]; at 33.0 µM,68%
same,growth inhibition,[9]; [17],59%
same,growth inhibition,[9]; at 50.0 µM,28.6%
same,growth inhibition,[9]; at 100.0 µM,79% (active)
same,growth inhibition,[10]; at 1.2 µM,-9%
same,growth inhibition,[10]; at 3.7 µM,16%
same,growth inhibition,[10]; at 11.0 µM,31%
same,growth inhibition,[10]; at 33.0 µM,41%
same,growth inhibition,[10]; at 100.0 µM,70% (active)
same,growth inhibition,[11]; at 1.2 µM,-2%
same,growth inhibition,[11]; at 3.7 µM,11%
same,growth inhibition,[11]; at 11.0 µM,18%
same,growth inhibition,[11]; at 33.0 µM,32%
same,growth inhibition,[11]; at 100.0 µM,65%
same,growth inhibition,[12]; at 1.2 µM,40%
same,growth inhibition,[12]; at 3.7 µM,37%
same,growth inhibition,[12]; at 11.0 µM,42%
same,growth inhibition,[12]; at 33.0 µM,52%
same,growth inhibition,[12]; at 100.0 µM,73% (active)
same,growth inhibition,[13]; [16],33%
same,growth inhibition,[13]; [17],66%
same,growth inhibition,[13]; at 50.0 µM,53.1%
same,growth inhibition,[14]; at 1.2 µM,-10%
same,growth inhibition,[14]; at 3.7 µM,4%
same,growth inhibition,[14]; at 11.0 µM,14%
same,growth inhibition,[14]; at 33.0 µM,5%
same,growth inhibition,[14]; at 100.0 µM,14%
Cc1nc2ccccc2c(=O)n1NC(=O)c1ccc(CS)cc1,growth inhibition,[1]; at 1.2 µM,8%
same,growth inhibition,[1]; at 3.7 µM,1%
same,growth inhibition,[1]; at 11.0 µM,4%
same,growth inhibition,[1]; at 33.0 µM,17%
same,growth inhibition,[1]; at 100.0 µM,96% (active)
same,growth inhibition,[2]; at 1.2 µM,-9%
same,growth inhibition,[2]; at 3.7 µM,4%
same,growth inhibition,[2]; at 11.0 µM,-3%
same,growth inhibition,[2]; at 33.0 µM,23%
same,growth inhibition,[2]; at 100.0 µM,85% (active)
same,growth inhibition,[15]; at 1.2 µM,-11%
same,growth inhibition,[15]; at 3.7 µM,-12%
same,growth inhibition,[15]; at 11.0 µM,-17%
same,growth inhibition,[15]; at 33.0 µM,6%
same,growth inhibition,[15]; at 100.0 µM,86% (active)
same,growth inhibition,[3]; at 1.2 µM,7%
same,growth inhibition,[3]; at 3.7 µM,3%
same,growth inhibition,[3]; [16],-24%
same,growth inhibition,[3]; at 11.0 µM,4%
same,growth inhibition,[3]; at 33.0 µM,23%
same,growth inhibition,[3]; [17],9%
same,growth inhibition,[3]; at 50.0 µM,66.2%
same,growth inhibition,[3]; at 100.0 µM,97% (active)
same,growth inhibition,[5]; at 1.2 µM,-21%
same,growth inhibition,[5]; at 3.7 µM,-23%
same,growth inhibition,[5]; at 11.0 µM,-25%
same,growth inhibition,[5]; at 33.0 µM,26%
same,growth inhibition,[5]; at 100.0 µM,95% (active)
same,growth inhibition,[6]; [16],-14%
same,growth inhibition,[6]; [17],3%

# Reference: PubChem BioAssay (NCI)
